The values that follow come from PubChem BioAssay (NCI).

Experiment [1] is described as follows: NCI Yeast Anticancer Drug Screen. Data for the rad50 strain (AID 155).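 Also: 0% = growth of vehicle-only cultures of the same strain.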 The following applies: S. cerevisiae rad50 strain growth inhibition; at 50.0 µM; stronger effect = higher value. In outline:
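Growth of the mutant yeast was measured after compound exposure and referenced to vehicle-treated cultures.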

Experiment [2] in a line: NCI Yeast Anticancer Drug Screen. Data for the mec2-1 strain (AID 157). The following applies: S. cerevisiae mec2-1 strain, at 50.0 µM, stronger effect = higher value. In outline: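 Growth inhibition is read against vehicle-treated controls after compound exposure of the mec2-1 yeast strain, which is defective in DNA damage repair or cell cycle control.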
The nature of experiment [3]: NCI Yeast Anticancer Drug Screen. Data for the sgs1 mgt1 strain (AID 161).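 Also: 0% = growth of cultures given vehicle only.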 To be noted: S. cerevisiae sgs1 mgt1 strain, at 50.0 µM, stronger effect = higher value. In outline:
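Percent growth inhibition was derived by comparing compound-exposed mutant yeast with vehicle-exposed cultures. The strain carries alterations in DNA damage repair.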

The nature of experiment [4]: NCI Yeast Anticancer Drug Screen. Data for the cln2 rad14 strain (AID 165).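 Also: 0% = growth equal to vehicle treated cultures.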 The following applies: S. cerevisiae cln2 rad14 strain, at 50.0 µM, stronger effect = higher value. In outline: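 Growth inhibition, relative to vehicle-treated controls, is the read-out. The test organism is a yeast strain with defined genetic alterations, cln2 rad14.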
The nature of experiment [5]: NCI Yeast Anticancer Drug Screen. Data for the bub3 strain (AID 167). The following applies: S. cerevisiae bub3 mutant strain, at 50.0 µM, stronger effect = higher value. In outline: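 Whole-cell yeast assay. The mutant strain was incubated with compounds, and growth inhibition was determined by comparison with vehicle-treated cells.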
Experiment [6] can be described thus: NCI Yeast Anticancer Drug Screen. Data for the mlh1 rad18 strain (AID 175). The following applies: S. cerevisiae mlh1 rad18 strain growth inhibition; at 50.0 µM; stronger effect = higher value. The gist of the method: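 Cells of a genetically altered yeast strain, deficient in DNA damage repair, were treated with compound. Their growth was then compared with that of vehicle-treated cultures to give inhibition.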

Compounds without any hit were thinned out: in the full panel of roughly 79,000, 15% have a hit. A number with no mark means an inactive call. The source made the active and inactive calls. Rule as the data show it: active = growth inhibition above about 70%; inactive = the rest.

Consider `CC1NC(=O)CC(c2ccccc2)N(N=O)C1c1ccccc1` (stereo unspecified), for which the growth inhibition in experiment [1] is -53.5%; in experiment [2], -3.3%; in experiment [3] it was -4.1%; in experiment [4] it was -7%; in experiment [5], -9.05%; in experiment [6], 8.65%.
Turning to `OCc1ccc2[n+](c1)CCC1c3ccccc3NC21` (stereo unspecified), the growth inhibition is -8.35% in experiment [1]; -8.75% in experiment [2]; -18.6% in experiment [3]; -8.4% in experiment [4]; -26.3% in experiment [5]; -6.45% in experiment [6].
In the case of `CN(CCO)CC(O)Cn1cnc2c(N)ncnc21` (stereo unspecified), the growth inhibition in experiment [1] was -12.5%; in experiment [2] it was -17.8%; in experiment [3], -31.5%; in experiment [4], 10.7%; in experiment [5] it was -19.4%; in experiment [6], 19.8%.
Take `CC(=O)Nc1ccc2c(c1)Cc1ccc(S(C)(=O)=O)cc1-2`: the growth inhibition is 23.9% in experiment [1]; -7.15% in experiment [2]; 10.9% in experiment [3]; 6.9% in experiment [4]; 0.65% in experiment [5]; 44.1% in experiment [6].
Take `CCOC(=O)c1c(C#N)c2cnn(-c3ccccc3)c2n2cccc12`: the growth inhibition in experiment [1] is 14.1%; in experiment [2], 9.8%; in experiment [3], -2.25%; in experiment [4], -64.2%; in experiment [5] it was -8.25%; in experiment [6], 36.1%.
Consider `O=C(CC1NCCS1)OCc1ccc(Br)cc1` (stereo unspecified), for which the growth inhibition in experiment [1] was 26.5%; in experiment [2] it was 14.1%; in experiment [3], 9.8%; in experiment [4], 24.7%; in experiment [5], 16.9%; in experiment [6] it was 50%.
As for `OC1CCCCCCCCCCC1C(O)(C(F)(F)F)C(F)(F)F` (stereo unspecified), the growth inhibition in experiment [1] is 99.3% (active); in experiment [2], 99.5% (active); in experiment [3] it was 99.8% (active); in experiment [4], 99% (active); in experiment [5], 99.6% (active); in experiment [6] it was 98.8% (active).
For the molecule `Clc1ccccc1N=Cc1ccc(C=Nc2ccccc2Cl)cc1`, the growth inhibition in experiment [1] is 26.9%; in experiment [2], 23.8%; in experiment [3] it was 34%; in experiment [4], 3.3%; in experiment [5], 38.5%; in experiment [6], 25.9%.
Regarding `O=C(O)C(Cc1ccccc1)NC(c1ccc(Cl)cc1)P(=O)(O)O` (stereo unspecified), the growth inhibition in experiment [1] is 14.3%; in experiment [2], 7.95%; in experiment [3], -2.3%; in experiment [4], 12.8%; in experiment [5] it was -4.8%; in experiment [6], 20.8%.
For the molecule `C[N+](C)(C)CC(=O)N/N=C(\Cc1nc2ccc([N+](=O)[O-])cc2[nH]c1=O)C(=O)Nc1nc2ccc([N+](=O)[O-])cc2s1`, the growth inhibition in experiment [1] was 47.2%; in experiment [2], 29.9%; in experiment [3] it was 24.6%; in experiment [4], -6.05%; in experiment [5], 53.2%; in experiment [6], 16.9%.
Take `O=C(C[N+]12CN3CN(CN(C3)C1)C2)c1cccc2ccccc12`: the growth inhibition in experiment [1] is 11.2%; in experiment [2], -11.6%; in experiment [3], 9.35%; in experiment [4] it was -3.2%; in experiment [5], -4.7%; in experiment [6] it was 14.6%.
For `BrCCOC(OCCBr)(c1ccccc1)c1ccccc1`, the growth inhibition in experiment [1] was 19.8%; in experiment [2], -10.9%; in experiment [3] it was 2.3%; in experiment [4], 11.5%; in experiment [5], 4.95%; in experiment [6] it was 6.3%.
For the molecule `CCSc1cc(N)ncn1`, the growth inhibition in experiment [1] is -39.6%; in experiment [2], -18.6%; in experiment [3], -11.5%; in experiment [4], -4.15%; in experiment [5], -14%; in experiment [6], -9.75%.
For `COC(=O)[C@@H]1[C@H](O)CC[C@H]2[C@@]1(C)CC[C@@H](C)[C@]2(COC(C)=O)CC(=O)c1ccoc1`, the growth inhibition in experiment [1] is -27.1%; in experiment [2] it was -32.2%; in experiment [3], -37%; in experiment [4], -27.1%; in experiment [5], -47.9%; in experiment [6], -45.8%.
Regarding `COc1ccc2c(c1)N1CCc3cc(OC)c(OC)cc3C1C2` (stereo unspecified), the growth inhibition was 15.8% in experiment [1]; -5.15% in experiment [2]; 25.2% in experiment [3]; 9.5% in experiment [4]; 25% in experiment [5]; 34.4% in experiment [6].
With `C#CCOCC12C=CC(O1)C1C(=O)OCC12` (stereo unspecified), the growth inhibition in experiment [1] was -9.45%; in experiment [2] it was 9.65%; in experiment [3] it was -12.8%; in experiment [4], 18.9%; in experiment [5], 21%; in experiment [6], 41.9%.
Turning to `CC(C)(C)n1c(=O)n(-c2ccccc2)n(C(C)(C)C)c1=O`, the growth inhibition in experiment [1] is 45.5%; in experiment [2], -11.8%; in experiment [3], -28.2%; in experiment [4] it was 3%; in experiment [5], -27.7%; in experiment [6], -11%.
In the case of `CCOC(=O)/C=C/c1ccc(F)cc1`, the growth inhibition in experiment [1] is 27.6%; in experiment [2], 2%; in experiment [3], 18.1%; in experiment [4], 11.2%; in experiment [5], 20.8%; in experiment [6], 10.9%.
Take `COc1ccc2c(-c3cc4ccccc4o3)cc(=O)oc2c1`: the growth inhibition in experiment [1] is -6.4%; in experiment [2] it was -16.9%; in experiment [3], -21.3%; in experiment [4], 2%; in experiment [5] it was 3%; in experiment [6], -31.9%.
As to `CSc1nc2nc(C)c(C)nc2c(=O)[nH]1`, the growth inhibition in experiment [1] was -21.9%; in experiment [2], -19.4%; in experiment [3], -43.5%; in experiment [4], 3.9%; in experiment [5], -0.75%; in experiment [6], -32%.
Take `Cc1ccc(/C(C#N)=C/c2ccccc2)cc1`: the growth inhibition in experiment [1] was 32.8%; in experiment [2] it was 26.4%; in experiment [3], 21%; in experiment [4] it was 19.6%; in experiment [5] it was 18.8%; in experiment [6], 9.65%.
